Assay results as given in PubChem BioAssay AID1224921 (Broad Institute, 2016).
Hit rate of the full screen: of about 1,400 compounds, about 350 (25%) were called active. Another 2% or so got no clear call; they are omitted. The rule behind the calls is not given here. A selection follows. Entries with a potency or affinity are not part of this list.

Test: inhibitors of Clostridioides difficile proliferation – 4-point retest, confirmation (AID 1224921);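 note: plate controls were DMSO wells for no effect and levofloxacin 16 µg/mL wells for full effect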
Settings: Clostridioides difficile clinical isolate growth, OD600, 24 h, stronger effect = lower value; at 30 µM unless noted

Max activity, inactive:
O=C(Nc1ccc2c(c1)OCO2)N[C@H]1CC[C@H](CCNC(=O)C2CC2)O[C@@H]1CO -10.4% [at 1.95 µM]
CCNC(=O)C[C@@H]1CC[C@H](NC(=O)C2CC2)[C@@H](CO)O1 -9.17%
O=C(NCC[C@H]1CC[C@@H](NC(=O)C2CCCCC2)[C@@H](CO)O1)Nc1ccc(Cl)cc1 15.3% [at 8 µM]
O=C(NCC[C@@H]1CC[C@H](NC(=O)C2CCCCC2)[C@@H](CO)O1)Nc1ccc(Cl)cc1 16.1% [at 8 µM]
C[C@@H]1CN([C@@H](C)CO)S(=O)(=O)c2ccc(C#CC3CC3)cc2O[C@H]1CN(C)Cc1ccncc1 53.6%
C[C@@H]1CN([C@@H](C)CO)S(=O)(=O)c2ccc(C3=CCCC3)cc2O[C@H]1CN(C)Cc1ccncc1 8.26%
CCCN1[C@@H]2c3ccc(/C=C/c4ccccc4)c(=O)n3C[C@H]1[C@H](CO)[C@H]2C(=O)NCC1CC1 3.29%
O=C(Nc1ccc2c(c1)[C@@H]1C[C@H](CC(=O)N3CCc4ccccc4C3)O[C@H](CO)[C@@H]1O2)NC1CCCC1 -11.8%
CC(C)[C@H](C)NC(=O)N(C)C[C@@H]1OCc2ccccc2-c2ccccc2C(=O)N([C@H](C)CO)C[C@H]1C -14.1% [at 8 µM]
CCC(=O)Nc1ccc2c(c1)C(=O)N(C)C[C@H](OC)[C@@H](C)CN(C(=O)CN1CCOCC1)[C@H](C)CO2 -15.4% [at 1.95 µM]
CCCNC(=O)Nc1ccc2c(c1)C(=O)N(C)C[C@@H](OC)[C@H](C)CN(CCC(F)(F)F)[C@@H](C)CO2 17.1%
CO[C@@H]1CN(C)C(=O)c2cc(NC(=O)c3cccc(F)c3)ccc2OC[C@H](C)N(C(C)=O)C[C@H]1C -16.4% [at 0.5 µM]
CCCN1C[C@H](C)[C@@H](OC)CN(C)C(=O)c2cc(NC(=O)Nc3ccccc3F)ccc2OC[C@H]1C -17.1% [at 8 µM]
Cc1noc(C)c1NC(=O)N[C@H]1CC[C@@H](CC(=O)Nc2ccc(-c3ccccc3)cc2)O[C@@H]1CO 28.3% [at 35 µM]
O=C(O)C[C@H]1C[C@@H]2c3cc(NC(=O)c4ccc5c(c4)OCO5)ccc3O[C@@H]2[C@H](CO)O1 -10.2% [at 0.5 µM]
CCNC(=O)C[C@H]1CC[C@H](NC(=O)C2CC2)[C@@H](CO)O1 -15.8% [at 8 µM]
CCNC(=O)C[C@H]1CC[C@@H](NC(=O)C2CC2)[C@H](CO)O1 -5.49% [at 1.95 µM]
CO[C@@H]1CN(C)C(=O)c2ccc(NC(=O)Nc3cccc(Cl)c3)cc2OC[C@@H](C)N(C(=O)Nc2c(C)noc2C)C[C@H]1C -7.11% [at 0.5 µM]
C[C@@H]1CN([C@@H](C)CO)S(=O)(=O)c2ccc(C3=CCCCC3)cc2O[C@@H]1CN(C)Cc1ccncc1 54.5%
CCS(=O)(=O)Nc1ccc2c(c1)C(=O)N(C)C[C@H](OC)[C@@H](C)CN(C(C)=O)[C@@H](C)CO2 -9.47% [at 1.95 µM]
CO[C@@H]1CN(C)C(=O)c2cc(NC(C)=O)ccc2OC[C@H](C)N(Cc2nccs2)C[C@H]1C 10.1%
CO[C@H]1CN(C)C(=O)c2cc(NC(C)=O)ccc2OC[C@H](C)N(CC2CCCCC2)C[C@H]1C 16.4%
C[C@@H]1CN([C@H](C)CO)S(=O)(=O)c2ccc(C#CC3(O)CCCC3)cc2O[C@@H]1CN(C)C(=O)Nc1ccc(F)cc1 21.5%
O=C(C[C@@H]1C=C[C@@H](NC(=O)Cc2cccnc2)[C@H](CO)O1)Nc1ccccc1 -12.6%
COc1ccccc1S(=O)(=O)N[C@@H]1C=C[C@H](CC(=O)N2CCCCC2)O[C@H]1CO -12.3% [at 8 µM]
O=C(C[C@@H]1C[C@H]2c3cc(NC(=O)Nc4ccccc4)ccc3O[C@H]2[C@@H](CO)O1)NC1CCCC1 -18%
Cc1ccc(-c2ccc3c(c2)O[C@H](CN(C)Cc2cccnc2)[C@H](C)CN([C@@H](C)CO)S3(=O)=O)cc1 32.9%
CC(=O)N(C)C[C@@H]1Oc2ncc(C#Cc3ccc(F)cc3)cc2C(=O)N([C@H](C)CO)C[C@H]1C 21.7%
CO[C@H]1CN(C)C(=O)c2ccc(NC(=O)Nc3cccc(Cl)c3)cc2OC[C@@H](C)NC[C@@H]1C 37.7%
CO[C@H]1CN(C)C(=O)c2ccc(NC(=O)Nc3cccc(Cl)c3)cc2OC[C@H](C)NC[C@@H]1C -12.1% [at 8 µM]
C[C@@H]1CN([C@H](C)CO)C(=O)c2cc(NC(=O)CCCN(C)C)ccc2O[C@@H](C)CCCCO[C@@H]1CN(C)Cc1ccc(C(F)(F)F)cc1 6.03% [at 35 µM]
C[C@@H]1CN([C@H](C)CO)C(=O)c2cc(NC(=O)Nc3cccc4ccccc34)ccc2O[C@@H](C)CCCCO[C@H]1CN(C)C(=O)c1ccccc1 24.4%
CO[C@@H]1CN(C)C(=O)c2ccc(NC(C)=O)cc2OC[C@@H](C)N(C(=O)CN(C)C)C[C@H]1C -8.17%
CCCC(=O)Nc1ccc2c(c1)C(=O)N(C)C[C@@H](OC)[C@@H](C)CN(Cc1ccc(F)cc1)[C@H](C)CO2 20.9%
COc1ccc(-c2cnc3c(c2)C(=O)N([C@H](C)CO)C[C@H](C)[C@@H](CN(C)Cc2ccc(C(=O)O)cc2)O3)cc1 -17.6% [at 2.1 µM]
CO[C@H]1CN(C)C(=O)c2cc(NC(=O)c3nc4ccccc4s3)ccc2OC[C@H](C)N(Cc2ccncc2)C[C@@H]1C 20%
CCC(=O)N1C[C@@H](C)[C@@H](OC)CN(C)C(=O)c2ccc(NC(=O)Nc3ccccc3)cc2OC[C@H]1C -13.3% [at 1.95 µM]
COCC(=O)N(C)C[C@H]1Oc2cc(C#Cc3ccccc3)ccc2S(=O)(=O)N([C@H](C)CO)C[C@H]1C 35.4%
CCS(=O)(=O)Nc1ccc2c(c1)C(=O)N(C)C[C@@H](OC)[C@@H](C)CN(CC1CCCC1)[C@@H](C)CO2 -10.9% [at 0.5 µM]
Cc1ccc(-c2ccc3c(c2)O[C@@H](CN(C)Cc2cccnc2)[C@@H](C)CN([C@H](C)CO)S3(=O)=O)cc1 26.8%
CN1CCN(C(=O)C[C@@H]2C[C@@H]3c4cc(NC(=O)Cc5ccncc5)ccc4O[C@@H]3[C@H](CO)O2)CC1 13.2%
O=C(N[C@@H]1C=C[C@@H](CC(=O)N2CCOCC2)O[C@@H]1CO)c1cccc(F)c1 -15.3% [at 1.95 µM]
C[C@H](CO)N1C[C@H](C)[C@H](CN(C)C(=O)Nc2ccc(F)cc2)Oc2ncc(-c3cc4ccccc4o3)cc2C1=O 26.1%
COc1ccccc1S(=O)(=O)N[C@H]1C=C[C@@H](CC(=O)N2CCCCC2)O[C@H]1CO -12.3%
COc1ccc(CNC(=O)C[C@H]2C[C@@H]3c4cc(NC(=O)NC5CCCC5)ccc4O[C@@H]3[C@@H](CO)O2)cc1 -9.75%
CO[C@@H]1CN(C)C(=O)c2ccc(NC(=O)C3CCCC3)cc2OC[C@@H](C)NC[C@@H]1C -1.17% [at 1.95 µM]
CO[C@H]1CN(C)C(=O)c2ccc(NC(=O)C3CCCCC3)cc2OC[C@H](C)N(Cc2nccs2)C[C@H]1C 21.8% [at 8 µM]
C[C@@H]1CN([C@H](C)CO)C(=O)c2ccccc2-c2ccccc2CO[C@H]1CN(C)S(=O)(=O)c1ccsc1 29%
C[C@@H]1CN([C@H](C)CO)C(=O)Cc2cc(NS(C)(=O)=O)ccc2O[C@H]1CN(C)Cc1ccccc1 15.9%
COc1ccc(-c2ccc([C@H]3[C@H](C#N)N(C(=O)NC4CCCC4)[C@H]3CO)cc2)cc1 36.8% [at 9 µM]
CO[C@H]1CN(C)C(=O)c2cc(NC(=O)c3cccc(F)c3)ccc2OC[C@H](C)N(C(C)=O)C[C@H]1C -6.58%
Cc1nn(C)cc1NC(=O)C[C@@H]1CC[C@@H]2[C@@H](COc3ccc(NC(=O)Nc4cccc(Cl)c4)cc3C(=O)N2C)O1 10.1%
Cc1ccccc1-c1ccc2c(c1)O[C@H](CN(C)Cc1ccncc1)[C@@H](C)CN([C@H](C)CO)S2(=O)=O 13.6%
CCC(=O)Nc1ccc2c(c1)OC[C@H](C)N(CC1CCCCC1)C[C@H](C)[C@@H](OC)CN(C)C2=O 33.6%
COCC(=O)Nc1ccc2c(c1)OC[C@@H](C)N(Cc1ccccc1F)C[C@@H](C)[C@@H](OC)CN(C)C2=O -4.19%
C[C@@H]1CN([C@H](C)CO)C(=O)c2ccccc2-c2ccccc2CO[C@@H]1CN(C)C(=O)CCN(C)C -7.59% [at 2.1 µM]
COc1ccc(S(=O)(=O)Nc2ccc3c(c2)CC(=O)N([C@@H](C)CO)C[C@H](C)[C@@H](CN(C)CC2CCCCC2)O3)cc1 52.7%
C[C@@H]1CN([C@@H](C)CO)C(=O)Cc2cc(NS(C)(=O)=O)ccc2O[C@H]1CN(C)CC1CCCCC1 14.3%
C[C@@H]1CCCCO[C@H](CN(C)Cc2ccc(C(F)(F)F)cc2)[C@@H](C)CN([C@@H](C)CO)C(=O)c2cc(NS(=O)(=O)c3ccc(Cl)cc3)ccc2O1 24% [at 8 µM]
C[C@H](CO)N1C[C@H](C)[C@H](CN(C)CC2CCCCC2)OCCCC[C@H](C)Oc2ccc(NS(=O)(=O)c3ccc(Cl)cc3)cc2C1=O 23% [at 8 µM]
Cc1ccc(S(=O)(=O)Nc2ccc3c(c2)C(=O)N([C@@H](C)CO)C[C@H](C)[C@@H](CN(C)Cc2ccc(C(F)(F)F)cc2)OCCCC[C@@H](C)O3)cc1 32.7% [at 8 µM]
C[C@H]1CN([C@@H](C)CO)C(=O)Cc2cc(NS(=O)(=O)c3ccccc3)ccc2O[C@@H]1CN(C)Cc1ccc(Cl)c(Cl)c1 49.4%
Cc1ccc(S(=O)(=O)Nc2ccc3c(c2)C(=O)N([C@@H](C)CO)C[C@@H](C)[C@H](CN(C)C)OCCCC[C@H](C)O3)cc1 -4% [at 8 µM]
C[C@@H]1CN([C@H](C)CO)C(=O)Cc2cc(NS(=O)(=O)c3ccccc3)ccc2O[C@@H]1CN(C)Cc1ccc(Cl)c(Cl)c1 30.5% [at 35 µM]
